Experimental data: the supplement of paper PMC10338343
± gives the standard deviation. In all, about 8,200 sequences were measured (“pre-steady-state target cleavage rate”: median about 0.024, highest 2% from about 1.3 on). The sample as a whole holds a higher share of the highest values than the screen did.

Tested on: MIWI (PIWIL1) piRISC loaded with L1MC piRNA (30 nt)
Assay: pre-steady-state target cleavage rate (min^-1); MIWI and MILI are mouse PIWI proteins and EfPiwi is from a freshwater sponge; tags in brackets are library labels; higher = faster piRNA-guided slicing of the target
Conditions: guide: L1MC piRNA 5'p-UAACUAAAUACUAUGCAAGCUGUAGGUCCU
How it was run: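 A burst-and-steady-state fit was used to obtain the pre-steady-state cleavage rate. The input data were sequencing reads of uncleaved targets, normalised to depth and to weakly complementary targets, from a […] transcribed, DNA-blocked target RNA library mixed with 1 nM active affinity-purified piRISC holding one synthetic guide, with or without 500 nM GTSF1 partner protein, in HEPES–potassium acetate buffer at 33 °C for 0–8 or 0–960 min. Three trials were pooled and k3 was capped at 0.0001 min^-1.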

[1] = auxiliary factor: 500 nM mouse GTSF1
[2] = auxiliary factor: none (no GTSF1)
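Note: 1 nM active piRISC with 0.1 nM target library at 33 °C single turnover.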

| Sequence | pre-steady-state target cleavage rate [1] | pre-steady-state target cleavage rate [2] |
| --- | --- | --- |
| UCCUGCUACUCGUUGCAUAGUAUUUAGAAA | 0.0557 ± 0.014 | – |
| UCGACCUACAGGUUGCAUACUAUUUAGUUA | 0.273 ± 0.018 | 0.0207 ± 0.004 |
| UCCUCCUUACAGCUUGCAUAGUAUUUAGUUA | 1.3 ± 0.052 | 0.0583 ± 0.011 |
| UCGACCUACAGCUUGGAUAGUAUUUAGAAA | 0.372 ± 0.044 | 0.00679 ± 0.002 |
| UCCACCUACAGCUUGCAUAGUAUUUUCUAA | 0.361 ± 0.048 | – |
| ACGGACCUACAGCUUGCAUAGUAUUUAGUUA | 1.24 ± 0.072 | 0.0796 ± 0.016 |
| UCCUCCUAUCAGCUUGCAUAGUAUUUAGUUA | 1.49 ± 0.072 | 0.0492 ± 0.011 |
| AGGACCUUCAGCUUGCAUUGUAUUUAGUUA | 0.966 ± 0.031 | 0.0424 ± 0.01 |
| AGGACCUAAGCUUGCAUAGUAUUUAGUUA | 1.05 ± 0.071 | 0.0685 ± 0.013 |
| UCCACCUACAGCUUGCAAAGUAUAUAGUUA | 0.468 ± 0.045 | 0.0135 ± 0.0031 |
| UCCUGCUACAGCUUGGUUAGUAUUUACAAA | 0.0104 ± 0.0047 | – |
| UGGACCUACAGACUUGCAUAGUAUUUAGUUA | 1.13 ± 0.1 | 0.0446 ± 0.0075 |
| UCCUGCUACAGCUUGCUUAGUAUUUAGUUA | 0.987 ± 0.056 | 0.0337 ± 0.008 |
| UCGACCUACUGCUUGCAUAGUAUUUAGAUA | 0.273 ± 0.023 | 0.0197 ± 0.0035 |
| UCUACCUACAGCUUGCAUAGUAUUUAGUUA | 1.4 ± 0.043 | 0.0731 ± 0.013 |
| UCGACCUUCUGCUUGCAUAGUAUUUAGUUA | 1.45 ± 0.048 | 0.0653 ± 0.011 |
| GGGACCUACAGCUUGCAUAGUAUUUAGUUA | 1.32 ± 0.097 | 0.113 ± 0.025 |
| UCGAGCUACAGCUUGCAUAGUAUUUAGUAA | 1.08 ± 0.082 | 0.0348 ± 0.0066 |
| UCCUCCUAGCAGCUUGCAUAGUAUUUAGUUA | 1.12 ± 0.046 | 0.0448 ± 0.0093 |
| UCCACCCACAGCUUGCAUAGUAUUUAGUUA | 0.787 ± 0.052 | 0.0508 ± 0.0088 |
| UCGACCUACAGCUUGCUUAGUAUUUAGUAA | 1.02 ± 0.068 | 0.0176 ± 0.005 |
| UCCUGCUACAGCUUGCAUUGUAUUAAGUUA | 0.502 ± 0.038 | 0.00942 ± 0.0021 |

| Sequence | pre-steady-state target cleavage rate [1] | pre-steady-state target cleavage rate [2] |
| --- | --- | --- |
| UCCUGGAUGUCCUUGCAUAGUAUAAUGUUA | 0.0139 ± 0.0063 | – |
| UCCUGGUAUAGCUUGCAUAGUAUUUAGUUA | 1.02 ± 0.043 | 0.0597 ± 0.012 |
| UCCUCGUACAGCUUGCAUAGUAUUUAGUAA | 0.903 ± 0.048 | 0.0263 ± 0.0049 |
| UCCUGGUACACCUUGCAUAGUUUUUAGUUA | 0.0764 ± 0.027 | 0.0132 ± 0.0038 |
| UCCUGGAACAGCUUGCUUAGUAUUUAGUUA | 1.14 ± 0.053 | 0.0404 ± 0.0098 |
| UCCUGGAACACCUUGCAUAGUUUUUAGUUA | 0.148 ± 0.023 | 0.0142 ± 0.0044 |
| UCCACCUACAGCUUGCAUAGUAUUUAGGUUA | 0.409 ± 0.062 | 0.0153 ± 0.0045 |
| UCCUCCUACAGCUUGCAUAGAAUUUACAAA | 0.295 ± 0.045 | – |
| ACGACGUACAGCUUGCAUAGUAUUUAGUUA | 1.55 ± 0.071 | 0.077 ± 0.013 |
| UCCUGCCUACAGCUUGCAUAGUAUUUAGUUA | 1.33 ± 0.091 | 0.0623 ± 0.014 |
| UCCUGGAUGAGCUUGCAUAGUUUUAAGUUA | 0.0288 ± 0.0084 | 0.00673 ± 0.0032 |
| AGGUCCUACAGCUUGCAUAGUAUUUAGUAA | 0.77 ± 0.055 | 0.0647 ± 0.012 |
| UCCUGGAUGAGCUUGAAUAGUAUUUAGUUA | 0.944 ± 0.045 | 0.0233 ± 0.007 |
| UAGACCUACAGCUUGCAUAGUAUUUAGUUA | 1.31 ± 0.043 | 0.0672 ± 0.011 |
| UGGACCUUACAGCUUGCAUAGUAUUUAGUUA | 1.58 ± 0.095 | 0.0853 ± 0.016 |
| AGGACCUACAGCUUGCAUACAUUUUAGUUA | 0.0106 ± 0.0061 | – |
| UCCUCCUACAGCAUGCAUAGUAUAUAGUUA | 0.786 ± 0.042 | 0.00795 ± 0.0022 |
| UCCUGGAACAGCUUGCAUAGUAUCUUAGUUA | 0.777 ± 0.046 | 0.0258 ± 0.0072 |
| UGGACCUACAGCUUUCAUAGUAUUUAGUUA | 0.593 ± 0.032 | 0.0286 ± 0.0052 |
| UCCUGCUGCAGCUUGCAUAGUAUUUAGUUA | 1.27 ± 0.058 | 0.0512 ± 0.011 |
| UGCUCCUACAGCUUGCAUAGUAUUUAGUAA | 1.07 ± 0.045 | 0.0382 ± 0.0079 |
| ACGACCUACAGCUUGCUUAGUAUUUAGUUA | 1.57 ± 0.074 | 0.0527 ± 0.013 |

| Sequence | pre-steady-state target cleavage rate [1] | pre-steady-state target cleavage rate [2] |
| --- | --- | --- |
| UCCACCUUCAGCUUGCUUAGUAUUUAGUUA | 1.16 ± 0.037 | 0.0231 ± 0.005 |
| UGGACGAUCAGCUUGCAUAGUAUUUAGAAA | 0.499 ± 0.048 | 0.0141 ± 0.0042 |
| UCCUGGACCAGCUUGCAUAGUAUUUAGUUA | 0.915 ± 0.048 | 0.0367 ± 0.0074 |
| UCCUGGAUGUCCUUUCAUAGUAUUUAGUUA | 0.0134 ± 0.004 | – |
| UGGACCUACAGCUUGCUUAGUAUUAAGUUA | 0.454 ± 0.041 | 0.012 ± 0.0028 |
| AGGACCUACAGCUAGCAUAGUAUUUAGUUA | 1.16 ± 0.061 | 0.0412 ± 0.0085 |
| UCCUGGAUCACGUUGCAUAGUAUUUAGUAA | 0.0198 ± 0.0044 | – |
| UCCUGGAACAGCUUGCAUAGUACUUUAGUUA | 0.472 ± 0.036 | 0.00827 ± 0.0032 |
| UGGACUUACAGCUUGCAUAGUAUUUAGUUA | 1.45 ± 0.063 | 0.081 ± 0.013 |
| UCCUGGAUCCGCUUGCAUAGUAUUUAGUUA | 0.927 ± 0.053 | 0.031 ± 0.0075 |
| UCCUGCAACAGCUAGCAUAGUAUUUAGUUA | 1.12 ± 0.047 | 0.0185 ± 0.004 |
| UCCUGGAUGAGCUUGCUUAGAAUUUAGUUA | 0.0359 ± 0.0063 | 0.00574 ± 0.0024 |
| UGGACCUACAGCUUCGCAUAGUAUUUAGUUA | 1.43 ± 0.1 | 0.0229 ± 0.0062 |
| UCCUGGUACAGCUUGGUUAGUAUUUAGUAA | 0.412 ± 0.079 | 0.0101 ± 0.0031 |
| AGCACCUACAGCAUGCAUAGUAUUUAGUUA | 1.02 ± 0.13 | 0.0663 ± 0.022 |
| UCCUGCUACAGCUUGCAUACAAUUUAGUAA | 0.0165 ± 0.008 | – |
| UCCUGGAUCAGCUUGGAUAGUAUUAAGUUA | 0.258 ± 0.033 | 0.0129 ± 0.0046 |
| UGGUCCUUCAGCUUGCAUAGUAUUUAGUUA | 1.22 ± 0.059 | 0.0643 ± 0.011 |
| UGGAGCCUACAGCUUGCAUAGUAUUUAGUUA | 1.41 ± 0.1 | 0.0757 ± 0.013 |
| UCCACCUACAGCAAGCAUAGUAUUUAGUAA | 0.507 ± 0.042 | – |
| UGGUCCUACUGCUUGCAUAGUAUUUAGUUA | 1.22 ± 0.05 | 0.0687 ± 0.01 |
| UGGAGCUUCAGCUUGCAUAGUAUUUAGUUA | 1.34 ± 0.048 | 0.0706 ± 0.01 |

| Sequence | pre-steady-state target cleavage rate [1] | pre-steady-state target cleavage rate [2] |
| --- | --- | --- |
| UGGACCUACACCUUGGAUAGUAUUUAGUUA | 0.815 ± 0.069 | 0.0418 ± 0.0063 |
| UCCUCCAACAGCUUGCAUAGUAUUUACUUA | 0.267 ± 0.026 | 0.0243 ± 0.0038 |
| UGGACCUACAGCUUCAUAGUAUUUAGUUA | 1.36 ± 0.077 | 0.0221 ± 0.0047 |
| UGGACCUACAGCUUGCAAUAGUAUUUAGUUA | 0.0655 ± 0.011 | – |
| UCGACCUACAGCUUGCAUAGUAUUUUAGUUA | 1.21 ± 0.053 | 0.0302 ± 0.0073 |
| AGGACCUACAGCUUGCAUGAGUAUUUAGUUA | 0.194 ± 0.068 | – |
| ACGACCUACAGCUUGCAAAGUAUUUAGUUA | 1.56 ± 0.057 | 0.0528 ± 0.011 |
| UGGACCUACAGCUUGCAUACUAUUUUCAAA | 0.0881 ± 0.021 | – |
| UCGACGAUCAGCUUGCAUAGUAUUUAGUAA | 1.05 ± 0.063 | 0.048 ± 0.011 |
| UCCUGGAUGUGCUUGCAUUGUAUUUAGAUA | 0.0181 ± 0.0038 | 0.0063 ± 0.0025 |
| UGGAUCCUACAGCUUGCAUAGUAUUUAGUUA | 1.37 ± 0.071 | 0.0869 ± 0.014 |
| AGGUCCUACAGCAUGCAUAGUAUUUAGUUA | 1.33 ± 0.062 | 0.107 ± 0.026 |
| UCCUGGAACAGCUUGCAUAGUAUUUUAGUUA | 0.875 ± 0.046 | 0.0159 ± 0.003 |
| AGACCUACAGCUUGCAUAGUAUUUAGUUA | 1.46 ± 0.052 | 0.0902 ± 0.017 |
| AGGACCUACAGCUUGCAUAGUAUUUAAUUA | 0.357 ± 0.033 | 0.0325 ± 0.0055 |
| UGGACCAACAGCUUGGAUAGUAUUUAGUUA | 1.49 ± 0.054 | 0.0691 ± 0.011 |
| UGGAGCUACUGCUUGCAUAGUAUUUAGUUA | 1.09 ± 0.055 | 0.0621 ± 0.0085 |
| UCCUGGUUCAGCUUGGAUAGUAUUUAGUUA | 0.791 ± 0.063 | 0.0603 ± 0.014 |
| UCCUGGUACAGCUUGCAUGGUAUUUAGUUA | 0.891 ± 0.058 | 0.0741 ± 0.018 |
| UGGACCAUCAGCUUGCAUAGUAUUUAGUAA | 1.05 ± 0.053 | 0.0577 ± 0.013 |
| UCCUGCUACAGCAUGCAUAGUAAUUAGUUA | 0.73 ± 0.077 | 0.00723 ± 0.0026 |
